Assay results taken from PubChem BioAssay AID652257 (The Scripps Research Institute Molecular Screening Center, 2013).
About 4,800 (1.3%) of roughly 370,000 compounds were called active.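 The calls were made as follows: active = inhibition above about 21% made by adding two undisclosed values (limit read from the data); inactive = the rest.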 Only a selection was taken, and actives are over-represented in it overall.

target: Protein arginine N-methyltransferase 1 (Homo sapiens) (UniProt Q99873); assay: human PRMT1 activity-probe blockers – biochemical, fluorescence polarization, primary screen (AID 652257); details: recombinant PRMT1, activity-based probe fluorescence polarization; at 2.79 µM; hits give high values
Sequence (Q99873 whole entry, looked up): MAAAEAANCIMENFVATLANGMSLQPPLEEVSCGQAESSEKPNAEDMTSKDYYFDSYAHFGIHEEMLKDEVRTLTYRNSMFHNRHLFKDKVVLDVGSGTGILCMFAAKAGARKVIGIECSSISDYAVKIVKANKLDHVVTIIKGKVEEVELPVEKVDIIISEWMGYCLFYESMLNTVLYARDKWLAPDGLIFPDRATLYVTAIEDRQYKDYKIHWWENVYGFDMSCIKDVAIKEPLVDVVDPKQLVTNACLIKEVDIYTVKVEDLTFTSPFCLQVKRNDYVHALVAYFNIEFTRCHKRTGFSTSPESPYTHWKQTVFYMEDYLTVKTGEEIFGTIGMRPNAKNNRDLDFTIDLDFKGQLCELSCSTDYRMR

inhibition, inactive:
CCOc1ccc(CCNC(=O)COC(=O)C2CCN(c3ccc(C(F)(F)F)cn3)CC2)cc1OCC -0.97%
Cc1cccc(N2CCC(NCc3c(C(=O)N4CCCCC4)nc4c(C)cccn34)CC2)c1 7.11%
CCn1c(=S)sc2c(=O)n(CC(=O)Nc3ccc(OC)cc3)c(C)nc21 0.4%
Cc1cc(-c2n[nH]c(=S)n2-c2ccc(C)c(C)c2)no1 4.04%
CC1CC1C(=O)OCC(=O)Nc1cccc(F)c1 (stereo not drawn) 2.32%
COc1ccccc1-c1c(C#N)c(N)nc2c1CCC2 -2.76%
CCCC(O)(c1ccccc1)C(c1ccccc1)c1ccccn1 (stereo not drawn) 3.01%
CN1CCc2nc(SC(C(=O)O)c3ccccc3)c(C#N)c(-c3cccs3)c2C1 (stereo not drawn) 11.9%
COc1ccc(NC(=O)CN(C)C(=O)c2cc(C)oc2C)cc1 -0.84%
COC(=O)CC1CCc2cc(C)cc(C(CC(C)C)NC(=O)[C@H](CC(C)C)NC(=O)OCc3ccccc3)c2O1 (stereo partly drawn) -2.67%
CC(=O)Oc1ccc(C(C)=O)c2c1OCCO2 -0.56%
N#CCOc1ccc(C2=NO[C@@H]3[C@@H]4C[C@@H]([C@H]5C(=O)N(c6ccc7c(c6)OCO7)C(=O)[C@@H]45)[C@H]23)cc1 -0.79%
Cc1ccc(N)cc1CN1CCN(c2ncc(Cc3ccccc3)cn2)CC1 -1.39%
COc1ccccc1C1C(C#N)=C(N)Oc2c1c(-c1ccccc1)nn2-c1ccccc1 (stereo not drawn) 5.44%
Cc1ccc2c(c1)c1ncnc(N3CCc4ccccc4C3)c1n2C -0.03%
Cc1cc(=O)[nH]c(SCC(=O)Nc2ccc(Cl)cc2C)n1 -2.19%
COc1ccc(C2CC(=O)n3c(nc4ccccc43)S2)cc1OC (stereo not drawn) 0.28%
O=S1(=O)c2ccc(Br)cc2OC[C@H](Cc2ccccc2)N1Cc1cn(Cc2ccccc2)nn1 4.16%
COc1ccc(CSc2nnc(SCC(=O)Nc3ccccc3C(F)(F)F)s2)cc1 -1.07%
COc1ccnc(C(=O)N2CCC(Oc3cccnc3)CC2)c1 2.35%
COC(=O)C1=C(C)NC(=S)NC1c1ccc(OC)cc1 (stereo not drawn) -3.18%
CC(=O)Nc1ccc(NS(=O)(=O)c2cc(C)sc2C)cc1 3.68%
CCc1cccc2c3c([nH]c12)C(CC)(CC(=O)O)OCC3 (stereo not drawn) 1.16%
O=S(=O)(c1ccc(SCc2ccccc2)nc1)N1CCCCCC1 -2.5%
C=CCN1C(=O)[C@H](CC(=O)NCCCN2CCCC2=O)[C@@]2(C(=O)OCC)CCCC=C12 0.15%
Cc1ccc(NC(=O)Nc2cc(C)nn2-c2ccccc2)cc1 -2.65%
COc1cc2c(cc1OC)C(Cc1cc(OC)c(OC)cc1[N+](=O)[O-])=NCC2 8.89%
O=C1CC(c2ccc3c(c2)OCO3)N=C2N(CC3CC3)C/C(=C/c3ccccc3)N12 (stereo not drawn) -0.31%
CC1=CC(C)(C)NC(=S)N1c1ccccc1 3.18%
O=C(NCCc1ccc(Cl)cc1Cl)c1cc([N+](=O)[O-])c[nH]c1=O -1.63%
COc1cc(C2C(C(=O)c3ccco3)=C(O)C(=O)N2c2cc(C)on2)ccc1OCc1ccccc1 (stereo not drawn) 4.72%
Cc1cc2c(c(=O)n1C)C(C(C)C)C(C#N)=C(N)O2 (stereo not drawn) 2.55%
CCn1c(=S)[nH]c2sc3c(c2c1=O)CCCCC3 -0.49%
Cn1c(=O)[nH]c(=O)c2c1[nH]c(=S)n2Cc1ccccc1 4.37%
COC(=O)[C@H](C(C)C)N(CCCc1cn(Cc2ccccc2)nn1)S(=O)(=O)c1ccc(F)cc1Br 1.25%
COC(=O)C1(CCSC)NC(c2ccc(OC)cc2OC)C2C(=O)N(c3cccc(C(C)=O)c3)C(=O)C21 (stereo not drawn) -3.15%
CC1CCN(C(=S)NC(=O)c2ccccc2Br)CC1 -1.71%
COc1cccc(N2CCN(CC(=O)N(C)Cc3ccc(F)cc3)CC2)c1 0.17%
COc1cccc2c1OCC(CN1CCN(C3CCCCC3)C(CCO)C1)=C2 (stereo not drawn) -3.92%
O=C(OC12CC3CC(CC(C3)C1)C2)c1ccc(NCc2cc(O)ccc2O)cc1 19.5%
CCN(C(=O)[C@@H](C1CC1)[C@@H](O)c1ccc2ccccc2c1)c1ccccc1 -0.98%
CC(=O)c1cccc(NC(=O)CN2C(=O)c3cccnc3Oc3ccc(Cl)cc32)c1 1.98%
Cc1cc(C)cc(NC(=O)N2CCC(N(C)CCC(C)C)CC2)c1 -0.26%
O=C(c1cc(-c2ccc(Cl)s2)nc2ccccc12)N1CCOCC1 -5.47%
COc1ccc(/C=C2\CC3(OC(C)=O)CCCN2C3)cc1 (stereo not drawn) 1.73%
CCC(=O)Nc1c(S(=O)(=O)c2ccccc2)c2nc3ccccc3nc2n1Cc1ccccc1 0.02%
COC(=O)c1cc(NS(=O)(=O)c2ccc3c(c2)c(=O)n(C)c(=O)n3C)cc(C(=O)OC)c1 3.19%
Cc1ccc(SC(C)C(=O)NCc2ccc(F)cc2)cc1 (stereo not drawn) -5.15%
O=C(Nc1ccc(Br)cc1)OCCN1C(=O)CCC12CCC(c1ccccc1)CC2 (stereo not drawn) -1.94%
Cc1cc(C(=O)OCC(=O)c2c(N)n(C)c(=O)n(C)c2=O)c(C)o1 -0.81%
CC(=O)Nc1cc(-c2ccccc2F)cn2c(-c3cccc(C(F)(F)F)c3)cnc12 2.67%
O=C(CN1CCc2ccccc21)NC(c1ccccc1)c1ccccc1 -3.28%
CC(=O)N1CCCN(C2=Nc3ccccc3Sc3ccccc32)CC1 -2.73%
Cc1ccc(NC(=S)NNC(=O)CSc2nnc(SCc3ccccc3Cl)s2)cc1 -4.6%
CN[C@H]1C[C@H]2c3cc(N4CCOCC4)ccc3CCN2C[C@H]1[C@H](C)O 1.75%
NC(=O)C1(N2CCCC2)CCN(Cc2ccccc2)CC1 2.71%
CCC(CO)Nc1cccc2c1S(=O)(=O)N(Cc1cn(Cc3ccccc3C(F)(F)F)nn1)Cc1ccccc1O2 (stereo not drawn) 0.43%
CCCCN1CC(CO)Oc2cccc(F)c2S1(=O)=O (stereo not drawn) -3.97%
CCOc1ccc(-n2cnnn2)cc1S(=O)(=O)N1CCC(C)CC1C (stereo not drawn) -4.54%
O=S(=O)(c1ccc(SCc2ccc(Br)cc2)nc1)N1CCOCC1 0.76%
CC(C)(C)c1ccc(C(CC(=O)O)NS(=O)(=O)Cc2ccccc2)cc1 (stereo not drawn) -1.05%
O=C(NC1CCC1)c1ccc(C#CC2CC2)cn1 -0.43%
CCCCn1c(N)c(N(CCOC)C(=O)c2oc3ccc(OC)cc3c2C)c(=O)[nH]c1=O -1%
COc1ccc(C2NC(=O)C(=O)/C2=C(\O)c2ccc(Cl)cc2)cc1OC (stereo not drawn) 1.92%
O=C(CCC(=O)N1CCN(S(=O)(=O)c2ccccc2)CC1)NC1CCCc2ccccc21 (stereo not drawn) 2.87%
C[n+]1ccc(/C=C/c2c[nH]c3ccccc23)cc1 4.53%
O=C(NC(Cc1ccccc1)C(=O)O)/C(=C\c1ccccc1)NC(=O)c1ccco1 (stereo not drawn) -0.14%
O=C(Nc1cc(F)cc(F)c1)OC1CCC12CCC(c1ccccc1)CC2 (stereo not drawn) -0.51%
CCOC(=O)[C@]12CCCC=C1N(Cc1ccc(OC)cc1)C(=O)[C@@H]2CC(=O)NCc1cccs1 7.82%
O=C(CNS(=O)(=O)c1ccccc1)NCC(=O)OCc1ccccc1F 1.67%

inhibition, active:
COc1cccc(NC(=O)CSc2nccn(-c3ccc4c(c3)OCCO4)c2=O)c1 29.1%
C[C@@H](NC(=O)OC(C)(C)C)c1nnc(S(=O)(=O)Cc2ccccc2)o1 21.3%
c1ccc(C(=NNc2nc3ccccc3s2)c2ccccn2)cc1 27.5%
Cc1ccc(-n2nc(-c3ccco3)cc2C(=O)NCc2cccnc2)cc1 35.6%
COc1ccccc1-n1c(SCC(=O)Nc2ccc(Cl)cc2)nc(O)c(Cc2ccccc2)c1=O 34.5%
COCCNC(=S)Nc1cc(S(=O)(=O)N2CCOCC2)ccc1N1CCCCC1 29.6%
Cc1ccc(/C=C/C(=O)Nc2ccc([N+](=O)[O-])c(NC(=O)/C=C/c3ccc(C)o3)c2)o1 41.1%
O=C(CN1C(=O)S/C(=C\c2ccccc2F)C1=O)NCCCn1ccnc1 29.4%
CCOc1cc(C2/C(=C(/O)c3ccc(S(=O)(=O)N4CCCCC4)cc3)C(=O)C(=O)N2CCOC)ccc1O (stereo not drawn) 28.9%
Cc1ccc(SC(CC(=O)c2ccc(C(C)(C)C)cc2)C(=O)O)cc1 (stereo not drawn) 75.6%
Cc1cc(C)c2nc(-c3ccco3)cc(C(=O)O)c2c1 36.4%
Cc1ccccc1NC(=O)CSC(=O)c1ccccc1 24.5%
COc1cc(C(=S)NC2CCCCC2)ccc1O 29%
Nc1ccc2[nH]c(=S)sc2c1 28.3%
Cc1cccc(CS(=O)(=O)c2ncc(Cl)c(C(=O)Nc3ccc(F)cc3)n2)c1 31.4%
O=C(O)CCn1c(O)c(C=C2N=c3ccccc3=N2)sc1=S 29.5%
CNC(=S)NNC(=O)c1oc2nc(-c3ccccc3)cc(-c3ccco3)c2c1N 21.9%
CC(=O)N1CCN(C(=O)c2cc(-c3ccc(C)o3)nc3ccccc23)CC1 32.5%
